Among the test systems are NCI-H23 lung; NCI-H322M lung; HOP-62 NSCLC; NCI-H460 lung; HOP-92 NSCLC; NCI-H522 lung; A549/ATCC NSCLC; 786-0 renal; COLO 205 colon; DU-145 prostate; K-562 leukemia; MALME-3M melanoma; MDA-MB-231 breast; RXF 393 renal; SF-268 CNS; SF-295 CNS; SF-539 CNS; UACC-257 melanoma; M14 melanoma; HCT-15 colon.
Common to all, as to test: NCI-60 one-dose screen, 48 h (100 = growth as untreated, 0 = no growth, -100 = all killed)
What all share (settings): 10 µM unless noted

Molecules are shown by their SMILES. Compounds without any hit were thinned out: in the full panel of roughly 83,000, 20% have a hit.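 Method: cells in 96-well plates; compound added at one concentration; 48 h incubation; percent growth measured; values under 10 scored active.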 Values without a mark were called inactive. Active and inactive are the calls of the source.

Regarding `CC(=O)Nc1nc2c(s1)CCc1c-2cn(S(=O)(=O)c2ccccc2)c1-c1ccccc1`, the growth in the experiment on NCI-H23 lung was 82.1%; in the experiment with NCI-H322M lung, 79.4%; in the experiment with HOP-62 NSCLC it was 101%; in the experiment with NCI-H460 lung, 75.3%; in the experiment with HOP-92 NSCLC it was 87.4%; with NCI-H522 lung, 54.5%. The growth in the experiment with A549/ATCC NSCLC was 53.4%; in the experiment with 786-0 renal it was 88.3%; in the experiment with COLO 205 colon it was 75.3%; with DU-145 prostate it was 78.4%; in the experiment on K-562 leukemia, 37.9%; with MALME-3M melanoma, -23.6% (active). Besides, the growth is 73.6% with MDA-MB-231 breast; 85% with RXF 393 renal; 71.4% with SF-268 CNS; 43.5% in the experiment with SF-295 CNS; 93.5% in the experiment with SF-539 CNS; 93% with UACC-257 melanoma. Moreover, the growth was 36.9% with M14 melanoma and 51.9% in the experiment on HCT-15 colon.
In the case of `O=C1Nc2ccccc2/C1=C/c1ccc[nH]1`, the growth with NCI-H23 lung was 84.9%; in the experiment with NCI-H322M lung, 88%; in the experiment with HOP-62 NSCLC, 78.8%; in the experiment on NCI-H460 lung, 85.9%; in the experiment with HOP-92 NSCLC, 104%; with NCI-H522 lung, 90.9%. The growth was 92.9% with A549/ATCC NSCLC; 96.3% in the experiment on 786-0 renal; 106% in the experiment with COLO 205 colon; 101% with DU-145 prostate; 107% in the experiment on K-562 leukemia; 94.5% in the experiment on MALME-3M melanoma. Further, the growth was 40.3% with MDA-MB-231 breast; 80.5% in the experiment on RXF 393 renal; 92.1% in the experiment on SF-268 CNS; 102% in the experiment on SF-295 CNS; 86.6% in the experiment on SF-539 CNS; 96.6% in the experiment on UACC-257 melanoma. Besides, the growth was 89.8% in the experiment with M14 melanoma and 42.1% in the experiment on HCT-15 colon.
As to `Cc1ccc(C)c(-c2csc(Nc3ccc(C)c(C)c3)n2)c1`, the growth in the experiment on NCI-H23 lung was 57%; with NCI-H322M lung, 91.1%; with HOP-62 NSCLC it was 62.3%; in the experiment on NCI-H460 lung it was 38.5%; in the experiment with HOP-92 NSCLC, 27.1%; with NCI-H522 lung, 65.3%. For the same molecule, the growth in the experiment on A549/ATCC NSCLC was 43.6%; with 786-0 renal, 65.9%; in the experiment with COLO 205 colon, -54.6% (active); in the experiment on K-562 leukemia, -36.5% (active); with MALME-3M melanoma, -86.3% (active); in the experiment with MDA-MB-231 breast, 39.5%. Further, the growth with RXF 393 renal was 21.8%; in the experiment with SF-268 CNS, 75.5%; in the experiment with SF-295 CNS, -79.5% (active); in the experiment on SF-539 CNS, 25.1%; in the experiment with UACC-257 melanoma, -58.6% (active); with M14 melanoma, -81.3% (active). For the same molecule, the growth in the experiment on HCT-15 colon was 12.4%.
Consider `CC(C)CCOc1ccc(-c2n[nH]c(C(F)(F)F)c2-c2cncc(C#N)c2)c(O)c1`, for which the growth with NCI-H23 lung was -0.157% (active); in the experiment on NCI-H322M lung, 12.4%; in the experiment with HOP-62 NSCLC it was 5.79% (active); in the experiment with NCI-H460 lung, 3.48% (active); in the experiment on HOP-92 NSCLC, -27.9% (active); in the experiment with NCI-H522 lung, -6.89% (active). In addition, the growth is 10.4% in the experiment on A549/ATCC NSCLC; 17.1% with 786-0 renal; 49% in the experiment with COLO 205 colon; 18% in the experiment with DU-145 prostate; -0.801% (active) with MALME-3M melanoma; 1.43% (active) with MDA-MB-231 breast. Further, the growth in the experiment on SF-268 CNS was 21.9%; with SF-295 CNS it was 0.826% (active); in the experiment on SF-539 CNS, 25.2%; in the experiment on UACC-257 melanoma it was -14% (active); in the experiment on M14 melanoma, 22.5%; in the experiment with HCT-15 colon it was 12%.
As to `Cc1ccc(C(=O)c2oc3ccc4c(C)cc(=O)oc4c3c2C)cc1`, the growth with NCI-H23 lung is 40.4%; in the experiment on NCI-H322M lung, 63.1%; in the experiment on HOP-62 NSCLC, 61.3%; in the experiment with NCI-H460 lung, 3.14% (active); with HOP-92 NSCLC, 9.32% (active); in the experiment with NCI-H522 lung, 25.7%. Besides, the growth is 14.8% with A549/ATCC NSCLC; 57.3% in the experiment on 786-0 renal; -59.7% (active) in the experiment with COLO 205 colon; 64.7% in the experiment on DU-145 prostate; 11.7% in the experiment on K-562 leukemia; 46.8% in the experiment with MDA-MB-231 breast. In addition, the growth was 37.2% with RXF 393 renal; 52.1% in the experiment on SF-268 CNS; 4.06% (active) with SF-295 CNS; 46.7% in the experiment with SF-539 CNS; -4.34% (active) in the experiment on UACC-257 melanoma; 42.5% in the experiment with M14 melanoma. Besides, the growth with HCT-15 colon is 23%.
`COc1cc(/C=C/C(=O)c2ccc(Cl)cc2)cc(CN2CCCCC2)c1O`: the growth in the experiment with NCI-H23 lung was 92.6%; with NCI-H322M lung it was 91.6%; with HOP-62 NSCLC, 94.7%; in the experiment on NCI-H460 lung it was 94.3%; in the experiment with HOP-92 NSCLC it was 75.5%; with NCI-H522 lung, 77.2%. For the same molecule, the growth was 94.6% in the experiment with A549/ATCC NSCLC; 91.6% in the experiment with 786-0 renal; 103% with DU-145 prostate; 70.4% in the experiment with K-562 leukemia; 82.2% in the experiment with MALME-3M melanoma; 83.2% in the experiment on MDA-MB-231 breast. The growth with RXF 393 renal was 97.6%; with SF-268 CNS, 91.1%; with SF-295 CNS, 97.9%; in the experiment with SF-539 CNS it was 92.1%; with UACC-257 melanoma, 92.3%; in the experiment on M14 melanoma, 91.4%. Besides, the growth in the experiment on HCT-15 colon was 69.8%.
In the case of `Clc1ccc(Nc2scc3[n+]2CCC3)cc1`, the growth was 92.7% in the experiment on NCI-H23 lung; 101% in the experiment on NCI-H322M lung; 99.8% in the experiment on HOP-62 NSCLC; 102% in the experiment on NCI-H460 lung; 81% with HOP-92 NSCLC; 93.5% in the experiment with NCI-H522 lung. The growth is 92.4% in the experiment on A549/ATCC NSCLC; 94.9% in the experiment with 786-0 renal; 120% with COLO 205 colon; 101% in the experiment with DU-145 prostate; 95.9% with MALME-3M melanoma; 95.9% in the experiment with MDA-MB-231 breast. Moreover, the growth in the experiment with SF-268 CNS was 93.2%; in the experiment on SF-295 CNS, 94.5%; in the experiment on SF-539 CNS, 97.1%; with UACC-257 melanoma it was 94%; in the experiment on M14 melanoma, 103%; in the experiment on HCT-15 colon it was 93.4%.
For the molecule `CCCCc1c(CCC)c(=N)c2ccccc2n1C`, the growth with NCI-H23 lung is 99.2%; in the experiment on NCI-H322M lung, 85.3%; with HOP-62 NSCLC it was 78%; in the experiment with NCI-H460 lung, 67.7%; in the experiment on HOP-92 NSCLC, 48.2%; with NCI-H522 lung, 100%. The growth with A549/ATCC NSCLC was 69.8%; with 786-0 renal it was 73.8%; with COLO 205 colon it was 70.5%; with DU-145 prostate it was 79.9%; with K-562 leukemia, 8.23% (active); in the experiment on MDA-MB-231 breast, 43.2%. Moreover, the growth with RXF 393 renal was 90.9%; in the experiment on SF-268 CNS, 81.4%; with SF-295 CNS it was 9.89% (active); in the experiment with SF-539 CNS, 74.1%; in the experiment with UACC-257 melanoma, 30.8%; with M14 melanoma, 55.3%. Also, the growth in the experiment on HCT-15 colon is 44.5%.

For the origin of these results see PubChem BioAssay (NCI).
